Measured values as given in ChEMBL document CHEMBL3433997, “St. Jude Leishmania screening dataset” (2016).

Tests used:
Type in all cases: functional
[1] = molecular target: Solute carrier family 2, facilitated glucose transporter member 1 (Homo sapiens) (UniProt P11166); experiment: ST_JUDE_LEISH: Cytotoxicity at 2uM final concentration against transgenic Leishmania Mexicana promastigotes LmGLUT1 that are glucose transport deficient and complemented with the human glucose transporter GLUT1. Activity is measured by DNA content using SYBR green in vitro
Sequence of Solute carrier family 2, facilitated glucose transporter member 1 (Homo sapiens) (P11166 whole entry): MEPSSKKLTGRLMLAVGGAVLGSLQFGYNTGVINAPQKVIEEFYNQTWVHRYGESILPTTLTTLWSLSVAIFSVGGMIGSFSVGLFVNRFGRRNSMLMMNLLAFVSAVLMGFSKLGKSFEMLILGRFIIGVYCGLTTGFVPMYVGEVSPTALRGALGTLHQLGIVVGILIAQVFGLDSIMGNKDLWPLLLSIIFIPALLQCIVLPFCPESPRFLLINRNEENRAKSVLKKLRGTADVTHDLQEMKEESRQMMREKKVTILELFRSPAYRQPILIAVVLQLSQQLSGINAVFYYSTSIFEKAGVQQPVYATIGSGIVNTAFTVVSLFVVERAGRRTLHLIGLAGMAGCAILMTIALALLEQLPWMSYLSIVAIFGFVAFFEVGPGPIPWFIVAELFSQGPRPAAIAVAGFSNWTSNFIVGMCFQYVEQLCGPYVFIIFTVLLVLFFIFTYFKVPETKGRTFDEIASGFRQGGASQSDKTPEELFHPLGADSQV

[2] = molecular target: Hexose transporter 1 (Plasmodium falciparum) (UniProt O97467); experiment: ST_JUDE_LEISH: Cytotoxicity at 2uM final concentration against transgenic Leishmania Mexicana promastigotes LmPfHT that are glucose transport deficient and complemented with the Plasmodium falciparum hexose transporter. Activity is measured by DNA content using SYBR green in vitro
[3] = molecular target: Glucose transporter (Leishmania mexicana) (UniProt O61059); experiment: ST_JUDE_LEISH: Cytotoxicity at 2uM final concentration against transgenic Leishmania Mexicana promastigotes LmGT2 that are glucose transport deficient and complemented with the L. Mexicana glucose transporter 2. Activity is measured by DNA content using SYBR green in vitro

SMILES | inhibition [1] | inhibition [2] | inhibition [3]
O=C(/C=C/c1ccc(Cl)c(Cl)c1)NCCCCCCN1CCCN(C(=O)Nc2ccc(Cl)c(Cl)c2)CC1 | 2.36% | 2.49% | -2.06%
O=C(OCc1ccccn1)c1nc2ccccc2[nH]1 | 0.81% | 2.57% | 0.92%
COc1ccc(C#Cc2ccc(-c3c(C)[nH]c(C)c(Cl)c3=O)cc2)cc1 | 6.05% | 8.9% | 4.03%
O=C(NCC1CC1)C1Cc2c([nH]c3ccc(Br)cc23)C2(CCN(CCc3ccccc3)CC2)N1 (stereo not drawn) | 1.43% | -0.28% | 1.33%
Cc1cc2c(cc1C(F)(F)F)N(C(=O)Nc1cc(OCCN(C)C)cc(C(F)(F)F)c1)CC2 | -0.72% | -1.6% | -0.42%
c1ccc2c(c1)CN(Cc1ccsc1)CC1(CCN(Cc3c[nH]c4cnccc34)CC1)O2 | 4.5% | 3.19% | 6.86%
CN1CCC(Oc2ccc(CN3CC[C@H](NC(=O)c4ccc(Cl)c(Cl)c4)C3)c3ccccc23)C1 (stereo partly drawn) | 2.7% | 4.41% | 3.37%
O=C(CCC1CCCC1)N(Cc1ccc(-c2ccc(CNCCc3ccccn3)cc2)cc1)CC1CCCCN1 (stereo not drawn) | 15.2% | 4.22% | 1.88%
C=CCOC(=O)N1CCC(CNCc2ccc(-c3ccc(-c4nc5cc(C(F)(F)F)ccc5[nH]4)cc3)cc2)C1 (stereo not drawn) | 3.5% | -0.38% | 1.41%
CC1(C)NC(N)=NC(=N)N1OCCOc1cccc(C(F)(F)F)c1 | 1.04% | 0.2% | 2.45%
CC(C)c1nc2c(N)nc(N)nc2nc1N | -0.33% | 0.25% | 1.01%
O=C(Nc1ccc(C(=O)OCC2CCCN3CCCCC23)cc1)c1ccc(Cl)c(Cl)c1 (stereo not drawn) | 0.06% | -0.05% | 0.18%
CC(C)(C)c1ccc(Cn2c(=N)n(CC(=O)c3ccc(-c4ccccc4)cc3)c3ccccc32)cc1 | 0.71% | -0.1% | -0.07%
CC(C)CN1C(=O)c2ccc(C(=O)Nc3nccs3)cc2C1=O | 1.07% | 1.52% | 3.65%
Cc1cc(N(C)CCN(C)C)nc(Nc2ccc(Cl)cc2)n1 | 5.23% | 5.67% | 7.48%
CSc1nc2nc(C)c(Cc3cccc(F)c3)c(C)n2n1 | -1.07% | -0.45% | 0.34%
O=C(/C=C/c1ccc(Cl)c(Cl)c1)NCCCN1CCC(c2c[nH]c3ccccc23)CC1 | 6.28% | 5.12% | 6.57%
COc1ccc(NC(=O)c2cc(-c3ccc(NC(C)=O)cc3)cnc2N)cc1 | 2.25% | 2.66% | 0.5%
O=C(Nc1ccc(-c2csc(-c3nc4ccccc4[nH]3)c2)cc1)Nc1ccc(Cl)c(Cl)c1 | 1.35% | 1.35% | -1.48%
Cc1cccc2nc(-c3ccc(-c4cccc(NC(=O)C(=O)c5cccn5C)c4)cc3)[nH]c12 | 4.58% | 2.19% | 2.29%
CCc1cc2c(cc1OCCN(C)C)N(C(=O)Nc1ccc(-c3ccncc3)c(Cl)c1)CC2 | 6.82% | 6.4% | 3.08%
O=C(/C=C/c1ccc(Cl)c(Cl)c1)NCCCCCN1CCC(NC(=O)Nc2ccc(Cl)c(C(F)(F)F)c2)CC1 | 1.18% | 0.31% | 1.66%
Cc1ccc(Nc2nc(C)cc(NC3CC3)n2)cc1 | 8.73% | 6.75% | 7%
CC(=O)Nc1ccc(CN2CCC(NC(=O)c3ccc(-c4ccc(N(C)C)cc4)s3)CC2)cc1 | 2.06% | 1.82% | 2.63%

SMILES | inhibition [1] | inhibition [2] | inhibition [3]
NS(=O)(=O)c1ccccc1Nc1nc(Nc2ccc(N3CCOCC3)cc2)nc2c1CCC2 | 11.1% | 4.49% | 3.91%
CC(C(=O)NC1CCN(c2ccnc(Nc3ccc(F)cc3)n2)C1)c1ccc(Cl)cc1 (stereo not drawn) | 1.1% | 0.7% | 2.7%
CCC[C@@H]([C@@H](CC1CCCCC1)C(=O)NC(C(=O)Nc1nccs1)C(CC)c1ccccc1)N(O)C=O (stereo partly drawn) | 0.29% | 0.04% | 0.64%
Cc1ccc2[nH]c(C)c(Br)c(=O)c2c1 | -1% | -2.07% | -3.38%
Cc1onc(-c2ccccc2)c1-c1nc(NC2CCCC(C)C2)no1 (stereo not drawn) | 2.36% | -1.49% | 3.54%
c1cc2[nH]c(CCc3nc4cc(C5=NC6CCCCC6N5)ccc4[nH]3)nc2cc1C1=NC2CCCCC2N1 (stereo not drawn) | 19.7% | 18.5% | 6.48%
CCn1cnc2c(N3CCCC3=O)cc(C(=O)N[C@@H](Cc3ccccc3)[C@H](O)CNC3CCCCC3)cc21 | 2% | 1.91% | 2.63%
COc1ccc2nccc([C@@H](O)CN3CCC(NC(=O)/C=C/c4cccc(-c5ccccc5)c4)CC3)c2c1 | 7.76% | 6.73% | 0.36%
COc1cc(NC2CCCC(NCc3cn(S(=O)(=O)c4ccccc4)c4ccccc34)C2)nc2ccccc12 (stereo not drawn) | 1.09% | 2.28% | 2.67%
N=C(Cc1ccc(Cl)cc1)NCCN1CCCCCC1 | 5.13% | 7.11% | 6.19%
CCc1ccc(S(=O)(=O)Nc2ccc(CCN3CCC(N4CCCCC4)CC3)cc2)cc1 | 13.9% | 14.9% | 11.4%
CS(=O)(=O)c1ccc(CNCc2ccc(-c3ccc(-c4nc5cc(C(F)(F)F)ccc5[nH]4)cc3)cc2)cc1 | 2.96% | 1.96% | 2.3%
O=C(N[C@@H](CC1CCCCC1)C(=O)NC1CCCCC1)c1ccc(O)c(-c2cccc(C(F)(F)F)c2)c1 | -2.73% | -1.15% | -3.33%
O=C(Nc1ccc(OC2CCN(Cc3ccsc3)C2)c(Cl)c1)c1ccco1 (stereo not drawn) | 0.28% | 1.35% | 0.21%
CCN(CC)CCN(Cc1ccc(-c2ccc(C(F)(F)F)cc2)cc1)C(=O)Cn1c(CCc2cccc(C#N)c2)nc(=O)c2ccccc21 | 2.68% | 1.83% | 2.44%
Cn1ccnc1CNC(=O)c1ccc(-c2cccc(-c3nc4cc(C(F)(F)F)ccc4[nH]3)c2)cc1 | 1.73% | 0.7% | 0.2%
CCCc1cc(=O)[nH]c(-n2nc(C)cc2NC(=O)C(CC)c2ccccc2)n1 (stereo not drawn) | 35% | 38.3% | 4.69%
Oc1ccc(CCNc2nc(NCc3ccccc3-c3ccccc3)nc(N3CCCNCC3)n2)cc1 | 0.19% | 2.05% | 0.48%
Cc1cc2c(cc1C(F)(F)F)N(C(=O)Nc1cccc(C(=O)NC3CCN(Cc4ccccc4)CC3)c1)CC2 | 2.13% | 3.38% | 3.16%
CNc1ccc(CNCc2cccc(-c3ccc(-c4nc5ccccc5[nH]4)s3)c2)cc1 | 1.37% | 1.02% | 0.87%
ON=C1CCc2cc(-c3[nH]c(-c4cccc(OCCNCc5ccc(F)cc5)c4)nc3-c3ccncc3)ccc21 | 16.7% | 9.15% | 10.8%
OC(CNc1ccnc(Nc2ccccc2)n1)c1cccc(C(F)(F)F)c1 (stereo not drawn) | 4.65% | 4.22% | 0.68%
Cc1ccnc2nc(C(=O)Nc3cc(C(F)(F)F)ccc3N3CCCCC3)nn12 | 1.48% | 2.09% | 1.77%
Oc1cc(NCc2ccccc2NCc2ccc(Cl)c(Cl)c2)nc2ccccc12 | 2.41% | 3.68% | 3.11%

SMILES | inhibition [1] | inhibition [2] | inhibition [3]
COC(=O)c1ccc(C2OC3(C(=O)c4ccccc4C3=O)C(OC)=C2Cl)cc1C(C)=O (stereo not drawn) | -2.44% | -0.79% | -0.7%
CCOc1cc(Cl)c(C(C)NC(=O)c2cccc(OC)c2)cc1OCC (stereo not drawn) | 7.84% | 7.46% | 4.84%
Cc1ccc(Nc2nc(N/N=C/c3cc4c(cc3Br)OCO4)nc(Nc3ccc([N+](=O)[O-])cc3)n2)cc1C | 1.58% | 2.19% | 4.71%
CCN(c1cc(C)nc(Nc2ccc(Cl)cc2)n1)[C@H]1CCN(Cc2ccccc2)C1 | 9.15% | 7.78% | 6.41%
CS(=O)(=O)c1ccc(CCNCc2ccc(-c3ccc(CN(C(=O)C4CC(=O)c5ccccc54)C4CCN(Cc5ccccc5)CC4)cc3)nc2)cc1 (stereo not drawn) | 1.6% | 1.34% | 2.34%
Cc1cc(=NN=Cc2cccc(Cl)c2)c2ccccc2[nH]1 | 5.11% | 6.14% | 3.65%
Fc1ccc(Nc2ccnc3cc(I)ccc23)c(Cl)c1 | 2.32% | 2.73% | 1.47%
Cc1cccc2[nH]cc(C3CCN(CCC4CCN(C(=O)/C=C/c5ccc(Cl)c(Cl)c5)CC4)CC3)c12 | 1.19% | -2.11% | 2.11%
CC(C)NCc1cc(Nc2ccnc3cc(Cl)ccc23)ccc1O | 0.05% | 1.48% | 1.69%
CC(=O)Nc1ccc(CN2CCC(NC(=O)c3ccc(-c4cccc(C(F)(F)F)c4)s3)CC2)cc1 | 0.69% | 0.42% | -4.9%
CCOc1ccccc1NC(=O)C(Sc1nc(C)cc(C)c1C#N)c1ccccc1 (stereo not drawn) | 6.11% | 3.77% | 6.45%
NCCC(=O)Nc1ccc(-c2cnc3[nH]cc(-c4ccc(C(=O)O)cc4)c3c2)cn1 | 1.05% | 1.74% | 0.13%
O=C(Nc1ccc(F)cc1)c1nc2ccccc2nc1Cl | 4.1% | 3.68% | 4.22%
Cn1cncc1C(=O)Nc1cccc(-c2cccc(-c3nc4ccccc4[nH]3)c2)c1 | 4.71% | 4.74% | 5.38%
Cc1noc(C)c1-c1cccc(CNCc2cccc(-c3csc(-c4nc5ccccc5[nH]4)c3)c2)c1 | 2.13% | 3.22% | 1.31%
O=C(Nc1cccc(C(F)(F)F)c1)Nc1nc2ccc([N+](=O)[O-])cc2s1 | 4.59% | 4.44% | 0.91%
CC(C)c1ccc(NC(=O)c2ccc(NCCCN(C)Cc3ccccc3)c([N+](=O)[O-])c2)cc1 | 0.47% | -1.98% | -0.53%
CNC(=O)c1cnc(Nc2ccc(N3CCN(C)CC3)cc2)nc1Nc1ccccc1OC | 4.96% | 4.09% | 3.41%
COc1ccc2[nH]c(C)cc(=NN=Cc3cc(OC)c(OC)cc3OC)c2c1 | 5.42% | 5.13% | 6.18%
CCCC(C)Nc1nc(C)cc(NCCC(=O)Nc2ccccc2)n1 (stereo not drawn) | 6.84% | 8.38% | 2.55%
CCOc1ccc2[nH]c(C)cc(=NN=Cc3cccnc3)c2c1 | 8.63% | 6.06% | 7.76%
O=C(NCCN1CCCCC1)c1ccc(CNC(=O)c2ccc(O)c(-c3cccc(C(F)(F)F)c3)c2)cc1 | 4.42% | 3.09% | 3.27%
COc1ccccc1C1CCN(C2CCC(NC(=O)/C=C/c3ccc4c(c3)OC(F)(F)O4)CC2)CC1 (stereo not drawn) | 4.33% | 4.26% | 1.28%
